Holding throughout (experiment): NCI-60 one-dose screen, 48 h (100 = growth as untreated, 0 = no growth, -100 = all killed)
What all share (conditions): 10 µM unless noted

The subject of assay [1] is HCT-15 colon.
The test system of assay [2] is HT29 colon.
The test system of assay [3] is SNB-75 CNS.
In assay [4] the test system is SNB-19 CNS.
Assay [5] has as its system U251 CNS.
Assay [6] has as its system PC-3 prostate.
In assay [7] the test system is SK-MEL-5 melanoma.
For assay [8], the system named is UACC-62 melanoma.
Assay [9] concerns LOX IMVI melanoma.
The subject of assay [10] is SK-MEL-28 melanoma.
For assay [11], the system named is SK-MEL-2 melanoma.
The subject of assay [12] is EKVX NSCLC.
Assay [13] has as its system SN12C renal.
The subject of assay [14] is UO-31 renal.
Assay [15] deals with ACHN renal.
Assay [16] has as its system CAKI-1 renal.
Assay [17] relates to A498 renal.
Assay [18] deals with CCRF-CEM leukemia.
The test system of assay [19] is MOLT-4 leukemia.

In PubChem BioAssay (NCI) one finds growth data, which are given here for eight compounds.

Compounds without any hit were thinned out: in the full panel of roughly 83,000, 20% have a hit.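 Values shown are percent growth following 48 h exposure of cells in 96-well plates to a single concentration of compound; below 10 was considered active.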 A number with no mark means an inactive call. Calls of active or inactive are those of the source.

Consider `CN1CCC[C@@H]1CCO[C@](C)(c1ccccc1)c1ccc(Cl)cc1`, for which the growth in [1] was 62.2%; in [2] it was 17.3%; in assay [3], 52.3%; in assay [4], 99.5%; in [5], 64.3%; in assay [6], 66.2%. Besides, the growth in [7] is -100% (active); in [8] it was 37.2%; in assay [9] it was 70.7%; in assay [10] it was 44.3%; in [11], 90.4%; in assay [12], 69.3%. The growth in [13] is 66.5%; in assay [14], 36.9%; in assay [15] it was 65.9%; in [16], 71%; in [17], 88.1%; in assay [18] it was 65.2%. Besides, the growth in [19] was 67.7%.
As to `C[C@H](C(=O)N[C@@H](Cc1ccc(-c2ccccc2)cc1)C(=O)NC1CC(C)(C)NC(C)(C)C1)c1ccc(-c2ccccc2)c(F)c1`, the growth in assay [1] is -75% (active); in [2], -61.2% (active); in assay [3] it was 13.3%; in assay [4], -6.87% (active); in [5] it was -71% (active); in assay [6], -65.5% (active). In addition, the growth in assay [7] was -93.1% (active); in [8], -43.9% (active); in assay [9] it was -85.3% (active); in assay [10] it was -77.7% (active); in assay [11], -54.9% (active); in assay [12], -7.01% (active). For the same compound, the growth is -50.7% (active) in [13]; -85.5% (active) in [14]; -86.9% (active) in [15]; -4.66% (active) in assay [17]; -20.9% (active) in assay [18]; -42.4% (active) in assay [19].
As for `O=C(CNc1ccc2c(c1)C(=O)c1ccccc1C2=O)Nc1ccc2c(c1)C(=O)c1ccccc1C2=O`, the growth in assay [1] was -81.5% (active); in [2], -54.5% (active); in [3], -51.4% (active); in assay [4], -29.9% (active); in assay [5] it was -91.4% (active); in assay [6] it was -24.3% (active). For the same compound, the growth in assay [7] was -98.1% (active); in [8], -93.3% (active); in assay [9], -91.7% (active); in assay [10], -75.1% (active); in [11] it was -74.4% (active); in assay [12], -18.5% (active). The growth in [13] is -87% (active); in [14], -96.5% (active); in [15], -94.3% (active); in assay [16] it was -80.8% (active); in assay [17], 27.6%; in assay [18], -11.6% (active). Moreover, the growth in [19] was -36.6% (active).
With `COc1cnc2c(c1)C(=O)c1c-2n(CCCN2CCCC2)c(=O)c2cc(F)ccc12`, the growth in [1] is -18.9% (active); in [2] it was -31.2% (active); in [3] it was -18.9% (active); in [4], 19.7%; in [5], -19% (active); in assay [6], 9.68% (active). The growth in assay [7] is -95.9% (active); in assay [8], -27.8% (active); in assay [9], -69.7% (active); in assay [10], 27.4%; in assay [11] it was 23.1%; in assay [12] it was 4.91% (active). Also, the growth in assay [13] is 9.02% (active); in assay [14], -96.2% (active); in assay [15] it was -67.7% (active); in assay [17], -92.8% (active); in assay [18], 0.937% (active); in [19], -19.5% (active).
On to `CCOC(=O)CCC(=O)O[C@H]1[C@H](O[C@@H]2[C@@H](C)[C@H](O[C@H]3C[C@@](C)(OC)[C@@H](O)[C@H](C)O3)[C@@H](C)C(=O)O[C@H](CC)[C@@](C)(O)[C@H](O)[C@@H](C)C(=O)[C@H](C)C[C@@]2(C)O)O[C@H](C)C[C@@H]1N(C)C`, for which the growth in assay [1] is 98.1%; in [2], 102%; in [3], 91.5%; in assay [4], 112%; in [5], 101%; in assay [6], 92.6%. The growth in assay [7] is 104%; in assay [8] it was 102%; in assay [9], 102%; in assay [10], 117%; in [11], 121%; in assay [12], 100%. Moreover, the growth in [13] is 101%; in assay [14], 67.7%; in assay [15] it was 96.4%; in assay [16], 93.2%; in [17], 120%; in assay [18], 91.4%. Moreover, the growth in assay [19] is 94.2%.
In the case of `O=C1NCCc2c1noc2-c1ccccc1`, the growth in assay [1] was 106%; in [2] it was 90.5%; in [3], 89.7%; in assay [4], 105%; in assay [5], 98.5%; in assay [6], 94.5%. The growth in [7] was 105%; in [8] it was 104%; in [9], 98.7%; in assay [10], 111%; in [11] it was 101%; in assay [12], 97.8%. The growth in assay [13] was 109%; in [14], 88.2%; in assay [15], 106%; in assay [17], 105%; in assay [18] it was 109%; in [19], 97.5%.
With `Cc1cc2c(cc1C)[n+](Cc1ccc3ccccc3n1)cn2Cc1ccc2ccccc2n1`, the growth was 66.2% in assay [1]; -14.5% (active) in assay [2]; -1.25% (active) in [3]; 16.4% in assay [4]; 7.2% (active) in assay [5]; -7.23% (active) in assay [6]. The growth was -93.1% (active) in assay [7]; -38.1% (active) in assay [8]; -56.9% (active) in assay [9]; 10.2% in [10]; -32% (active) in assay [11]; 39.6% in assay [12]. In addition, the growth in assay [13] is 15.2%; in [14] it was 53.2%; in [15] it was 56.5%; in assay [17], 17.1%; in assay [18], 15.1%; in assay [19], 7.97% (active).
On to `COc1cnc2c(c1)C(=O)c1c-2n(CCCN2CCOCC2)c(=O)c2cc(F)ccc12`, for which the growth in assay [1] was 8.29% (active); in assay [2] it was -27.5% (active); in assay [3], -19.1% (active); in assay [4], 14.5%; in assay [5] it was -27.7% (active); in assay [6] it was 12.1%. For the same compound, the growth was -95.1% (active) in assay [7]; -52% (active) in [8]; -50.3% (active) in assay [9]; 18.6% in assay [10]; 21.4% in assay [11]; 17.7% in assay [12]. Further, the growth in [13] is 12.4%; in [14], -47.2% (active); in [15], -66.9% (active); in assay [17] it was -24% (active); in assay [18], 1.77% (active); in [19], -18.5% (active).
